The campaign covered roughly 52,000 compounds. About 4,300 (8.3%) were called active. This excerpt belongs to a sample that is enriched for actives. A number with no mark means an inactive call. Rule as the data show it: active = survival mostly below about 52% (no sharp cut-off); inactive = mostly above about 56%.
test system: DeltatarO mutant; assay: growth inhibition of S. aureus wild type versus tarO mutant, primary screen, teichoic acid synthesis inhibitors, RN4220, OD600 (AID 463173); conditions: OD600, 18 h, hits give low values, screened at 18.75 µg/mL (by protocol)

Row | Structure (SMILES) | survival
1 | COc1cccc(CNc2nc3ccccc3c3nc(-c4cccc(C)c4)nn23)c1 | 31% (active)
2 | COC(=O)c1cc(NC(=O)c2sc3ncn(Cc4cccc(F)c4)c(=O)c3c2C)cc(C(=O)OC)c1 | 92%
3 | COc1ccc(CCN2C(=O)N(c3ccc(F)cc3)C(=O)C2CC(=O)Nc2ccccc2)cc1OC (stereo unspecified) | 76%
4 | CCc1nnc2n1N(C(C)=O)C(c1ccc(C(C)(C)C)cc1)=C(C(C)=O)S2 | 96%
5 | COc1nnc(-c2ccc(N3CCCCC3)c(NC(=O)c3ccc(Cl)cc3)c2)c2ccccc12 | 107%
6 | COc1ccc(Br)cc1CNC(=O)c1cnc2sc(N3CCCC3)nn2c1=O | 98%
7 | CCOc1ccc(CNC(=O)c2ccccc2NC(=O)c2nsc3ccccc23)cc1 | -5% (active)
8 | Cn1c(=O)c2c(nc(N3CCOCC3)n2Cc2ccccc2)n(C)c1=O | 52%
9 | COC(=O)c1cc(S(=O)(=O)N2CCN(c3ccc(F)cc3)CC2)cn1C | -5% (active)
10 | COc1ccccc1CNC(=O)C1CCN(S(=O)(=O)c2ccc3c(c2)CCCN3C(C)=O)CC1 | 83%
11 | CCOC(=O)c1c(NC(=O)CSc2cn(CCNC(=O)c3ccccc3OC)c3ccccc23)sc2c1CCC2 | 141%
12 | CCCCN(CC)C(=O)CSc1nc2n[nH]c(C)c2c(=N)n1-c1cccc(C)c1 | 88%
13 | Cc1ccc(C)c(N2CCN(CCCNC(=O)Cn3ncc4c([nH]c5ccccc54)c3=O)CC2)c1 | 94%
14 | CCOc1ccc(CN2CCN(C(=O)c3ccco3)CC2)cc1 | 77%
15 | Cc1ccc2c(=O)cc(C(=O)Nc3c(C(=O)c4ccccc4)oc4ccccc34)oc2c1C | 82%
16 | O=C(CC(c1cccs1)N1Cc2ccccc2C1=O)Nc1ccc(F)c(Cl)c1 (stereo unspecified) | 83%
17 | COc1cccc(CNC(=O)CN2C(=O)COc3ccc(S(=O)(=O)N4CCOCC4)cc32)c1 | 94%
18 | Cc1ccc(-c2nc(-c3cc4cccc(OCc5ccccc5F)c4oc3=O)no2)cc1 | 60%
19 | O=C1CC(c2nc(-c3ccccc3)no2)CN1c1ccc2c(c1)OCCO2 (stereo unspecified) | 93%
20 | COC(=O)c1cc2occc2n1Cc1ccc(F)cc1Cl | 30% (active)
21 | COc1ccc(C(=O)COC(=O)c2cc(-c3ccccc3)nc3c(C)cccc23)cc1 | 64%
22 | CC(=O)c1cccc(NC(=O)c2nc3ccccc3nc2N2CCCCC2)c1 | 71%
23 | CSc1nc(=O)c2c(n1C)NC(=O)CC2c1ccccc1OC(C)C (stereo unspecified) | 46%

Row | Structure (SMILES) | survival
24 | COC(=O)c1ccc2c(=O)n(CCCCCC(=O)NCc3ccc(OC)cc3)c(=O)[nH]c2c1 | 71%
25 | COc1ccc(CCNC(=O)c2c(O)nc3c(C)cccn3c2=O)cc1OC | 91%
26 | CSc1nc(-c2ccc(Cl)cc2)nn1S(=O)(=O)c1ccc(NC(C)=O)cc1 | 43% (active)
27 | CCS(=O)(=O)c1ncc(Cl)c(C(=O)Nc2ccc(S(=O)(=O)N(C)c3ccccc3)cc2)n1 | 0% (active)
28 | Fc1ccc(Nc2c(-c3ccco3)nc3ccccn23)cc1 | 53%
29 | COC(=O)c1ccc(NC(=O)CN(C)S(=O)(=O)c2ccc3c(c2)CCCC(=O)N3)cc1 | 79%
30 | Cc1cc(C)nc(SCc2noc(-c3ccc(Cl)cc3)n2)n1 | 97%
31 | Cc1ccc(C(=O)Nc2onc3c2CCCC3)cc1 | 46% (active)
32 | O=C(Nc1nnc(S(=O)(=O)N2CCCCCC2)s1)c1ccccc1 | 38% (active)
33 | CCOC(=O)c1cc(-c2ccc(F)cc2)n(CCC(=O)NCc2ccccc2OC)c1C | 52% (active)
34 | CC1CC(C)CN(C(=O)Cn2cnc3c2c(=O)n(C)c(=O)n3C)C1 (stereo unspecified) | 107%
35 | CCOc1ccc(NC(=O)c2c(NC(=O)c3cccc(C)c3)sc3c2CCC3)cc1 | 160%
36 | CCOCCCNC(=O)c1c[nH]c2ccc(S(=O)(=O)Nc3cccc(Cl)c3C)cc2c1=O | 93%
37 | COC(=O)c1cc2oc3ccccc3c2n1Cc1nc(-c2ccc(Cl)cc2)oc1C | 91%
38 | COc1cc(NC(=O)c2cccc3c2C(=O)N(C2CCCCC2)C3)cc(OC)c1OC | 53%
39 | CC(=O)Nc1ccc(NC(=O)c2c(C)nn(-c3ccccc3)c2-n2cccc2)cc1 | 84%
40 | CCc1ccc(NC(=O)Cn2nc(SC)c(S(=O)(=O)c3ccc(OC)cc3)c2N)cc1 | 118%
41 | COc1cccc(NC(=O)Cn2cc(S(=O)(=O)Cc3ccccc3F)c3ccccc32)c1 | 78%
42 | C=CCSc1nsc(N)n1 | 75%
43 | COc1cc2ccccc2cc1C(=O)Nc1ccc(Cl)c(-c2nc3ccccc3o2)c1 | 40% (active)
44 | O=C(c1ccc(Cl)cc1)N1CCN(CCc2ccncc2)CC1 | 103%
45 | CCOc1ccc(NC(=O)CCS(=O)(=O)c2ccc3c(c2)n(C)c(=O)c(=O)n3C)cc1 | 87%
46 | CCN(Cc1ccccc1)C(=O)Cn1c(=O)n(-c2cccc(C)c2)c(=O)c2c1c1cc(OC)ccc1n2C | 59%

Row | Structure (SMILES) | survival
47 | CCN(c1ccc(C)cc1)S(=O)(=O)c1nnc(NC(=O)C2CCCCC2)s1 | 109%
48 | CNS(=O)(=O)c1cn(CC(=O)Nc2cccc(C(F)(F)F)c2)cc1S(=O)(=O)NC | 107%
49 | COc1ccc(CNC(=O)c2cc(-c3ccc(Cl)cc3)n[nH]2)cc1 | 78%
50 | CCOC(=O)N1CCC(NC(=O)c2cnn(-c3ccccc3)c2C2CCN(C(=O)OC(C)(C)C)CC2)CC1 | 117%
51 | COc1ccc(Cl)cc1NC(=O)c1noc2c1CCc1ccccc1-2 | 71%
52 | CCOc1ccc2c(c1)c(=O)c(C(=O)c1ccccc1)cn2Cc1ccccc1 | 87%
53 | CCc1ccc2occ(CC(=O)Nc3c(C(=O)c4ccccc4)oc4ccccc34)c2c1 | 95%
54 | CCC(C)(C)C(=O)Nc1ccc(Cl)cc1 | 93%
55 | CCn1c(=O)c2sccc2n2c(CCC(=O)Nc3ccc(OC)cc3OC)nnc12 | 82%
56 | CCC(C)Sc1oc(-c2ccco2)nc1S(=O)(=O)c1ccc(Cl)cc1 (stereo unspecified) | 49% (active)
57 | COc1ccc(OCc2nc3c4c(-c5ccc(OC)cc5)c(-c5ccc(OC)cc5)oc4ncn3n2)cc1 | 70%
58 | COc1cccc(-c2noc(C3CCCN(S(=O)(=O)c4ccccc4F)C3)n2)c1 (stereo unspecified) | 65%
59 | Cc1cccc(N2CCN(CCNC(=O)Nc3ccc(Cl)cc3)CC2)c1C | 66%
60 | CCCc1cc(=O)oc2cc(C)c3c(C(C)(C)C)coc3c12 | 88%
61 | CCN(CC)c1ccc(-n2nc3cc(C)c(NC(=O)c4ccccc4F)cc3n2)cc1 | 56% (active)
62 | Cc1cc(F)ccc1NC(=O)Cn1cc(S(=O)(=O)NC(C)C)c(S(=O)(=O)NC(C)C)c1 | 90%
63 | CC(=O)c1ccc(N2CCN(C(=O)c3ccc(Cn4c(=O)[nH]c5ccccc5c4=O)cc3)CC2)cc1 | 100%
64 | Cc1ccc(C(=O)Nc2cccc(O)c2)cc1S(=O)(=O)N1CCCCCC1 | 79%
65 | CCOc1ccc(-c2nnc(SCC(=O)NC3CCCCC3)nc2-c2ccc(OCC)c(OC)c2)cc1OC | 78%
66 | COCCN(C(=O)c1ccco1)c1nnc(-c2ccc(F)cc2)s1 | 58%
67 | Cc1ccc2oc(=O)c3cnn(CC(=O)N4CCN(c5cccc(C(F)(F)F)c5)CC4)c3c2c1 | 87%
68 | COCCCn1c(=O)c2sccc2n2c(CCCC(=O)NCc3ccc(F)cc3)nnc12 | 92%
69 | CCCCN(C)c1nnc(NC(=O)Nc2cccc(C(C)=O)c2)s1 | 93%

Row | Structure (SMILES) | survival
70 | CCN(CCCNC(=O)c1cc2c(=O)n(CC)c3ccccc3c2s1)c1cccc(C)c1 | 42% (active)
71 | CCOc1ccc(NC(=O)Cc2c[nH]c3ccccc23)cc1 | 80%
72 | C1CCC(N2CCC(N3CCCCC3)CC2)CC1 | 91%
73 | O=C(CSc1nc(-c2ccccc2F)nc2cc(=O)[nH]n12)Nc1cccc(C(F)(F)F)c1 | 69%
74 | CCNC(=O)C1CCN(c2nc3ccccc3nc2C(F)(F)F)CC1 | 144%
75 | CCc1cccc(NC(=O)C2CCN(S(=O)(=O)c3cccc(-c4noc(C)n4)c3)CC2)c1 | 73%
76 | Cc1[nH]c2ccc(Br)cc2c1CCNC(=O)c1cc2ccccc2oc1=O | 32% (active)
77 | O=C(Nc1ccc(N2CCC(N3CCCCC3)CC2)c(C(=O)O)c1)c1ccc(Br)cc1 | 101%
78 | COCCNc1c(-c2ccccc2)nc2cc(C)ccn12 | 69%
79 | COc1cc(Cl)c(C)cc1NC(=O)CSc1cc(=O)n(C)c2cc(Cl)ccc12 | 63%
80 | COc1ccc(OC)c(CNc2nc3ccc(C)cc3n3nnnc23)c1 | 88%
81 | Cc1c(-c2ccc(Cl)cc2)c(=O)oc2c(CN3CCOCC3)c(O)ccc12 | 82%
82 | Clc1ccc(NCc2nc3ccccc3n2CCOc2ccccc2)cc1 | 50%
83 | O=c1c(S(=O)(=O)c2ccccc2)cn(Cc2ccccc2)c2cc(N3CCOCC3)c(F)cc12 | 85%
84 | CCc1ccc(-n2c(=O)c3ccc(C(=O)NCCc4ccccc4)cc3n(CC(N)=O)c2=O)cc1 | 86%
85 | Cc1cccc(NC(=O)N2CCc3c(sc4c3CCCC4)C2c2ccc(F)cc2)c1 (stereo unspecified) | 37% (active)
86 | CCN(c1ccccc1)S(=O)(=O)c1ccc(NC(=O)c2nc(S(C)(=O)=O)ncc2Cl)cc1 | -1% (active)
87 | COc1ccc(Oc2nc3c(c(=O)n(C)c(=O)n3C)n2Cc2ccccc2Cl)cc1 | 54%
88 | COc1ccc(C(=O)Nc2nc3c(s2)CCCC3)cc1Cl | 53%
89 | O=C(Nc1ccc(Cl)cc1)C1CCN(S(=O)(=O)c2ccc(Br)s2)CC1 | 47% (active)
90 | COc1cccc(C(=O)n2nc(-c3cccnc3)nc2NCc2ccc(F)cc2)c1 | 71%
91 | Cc1nn(CCC(=O)Nc2cccc(C#N)c2)c(C)c1S(=O)(=O)N1CCCCC1 | 88%

Reference: PubChem BioAssay AID463173 (ICCB-Longwood Screening Facility, Harvard Medical School, 2010)
